# In PubChem BioAssay AID743279 (National Center for Advancing Translational Sciences (NCATS), 2014):
# Among all 360,000 compounds or so, about 17,000 (4.7%) were called active. Inconclusive results (about 5%) are left out. Many of the other results were omitted from the sample, so actives are more common in it than they were. Values without a mark were called inactive. Cut-off read from the data, not from the text of the source: active = activity change below about -50%; inconclusive = mostly about -30% to -49%; inactive = weaker than that.
# Experiment: qHTS for Inhibitors of Inflammasome Signaling: IL-1-beta AlphaLISA Primary Screen
# Conditions: THP-1 LPS/ATP IL-1B secretion, 16 h; at 57.5 µM, active compounds read low
# Method in brief: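 Secreted IL-1B measured by AlphaLISA bead assay after 16 h compound exposure of THP-1 cells; compounds (final up to 57.5 uM) added 1 h before LPS (250 ng/mL) and ATP (1.25 mM) stimulation; lower signal means less secretion.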
# % is set by controls: 0 for no effect and ±100 for the full control effect.
row,SMILES,activity change
1,COc1ccc(CCNC(=S)N2CCN(S(=O)(=O)c3ccc(Cl)cc3)CC2)cc1,0%
2,COCCNC(=S)N/N=C/c1c(C)[nH]c2ccccc12,-69.7% (active)
3,Cc1ccccc1-c1nc(CS(=O)(=O)CC(=O)NC(C)c2ccccc2)c(C)o1 (configuration not stated),-61.7% (active)
4,COc1ccc(NS(=O)(=O)c2cccc(C(=O)NCCc3ccc(S(N)(=O)=O)cc3)c2)cc1,6.56%
5,N=C1C(c2nc3ccccc3[nH]2)=C(O)CN1NC(=O)c1c[nH]c2ccccc12,27.9%
6,C#CCN(C[C@H]1[C@H](OC(=O)NC2CCCC2)[C@H](OC(=O)NC2CCCC2)C[C@H]2C(=O)N(c3ccccc3)C(=O)[C@@H]12)S(=O)(=O)c1ccc(C)cc1,-9.89%
7,COc1ccc(C(NC(=O)C2CCN(CCCc3ccccc3)CC2)c2cccs2)cc1 (configuration not stated),-24%
8,CC1=C(C(=O)N2CCOCC2)CC(CC(=O)NCCN2CCOCC2)C(=O)N1CCC1=CCCCC1 (configuration not stated),11.4%
9,CCCCOc1ccc(NC(=O)CSCC(=O)OCC)cc1,-3.32%
10,CC(=O)Nc1cccc(-c2ccnc3c2CC(C)(C(=O)NCc2ccccc2)O3)c1 (configuration not stated),92.1%
11,O=C(NC(Nc1nc2ccc([N+](=O)[O-])cc2s1)(C(F)(F)F)C(F)(F)F)c1ccccc1,-105% (active)
12,Cc1nc2nc3c(cn2n1)C(=O)CC(c1ccccc1)C3 (configuration not stated),20.9%
13,CCCCCc1c(-c2ccc(OC)c(OC)c2)ncn1CCc1ccccc1OC,-71.5% (active)
14,O=C(CN1C(=O)NC2(CCCCCC2)C1=O)NCc1ccc(F)cc1,-13.3%
15,CCn1c2ccccc2c2cc(NC(=O)C/C(C)=N/NC(=O)c3ccccc3N)ccc21,25.4%
16,CC(CC(=O)O)C(=O)c1ccc(Cl)c([N+](=O)[O-])c1 (configuration not stated),-17.6%
17,COC(=O)Cn1nc(-c2ccccc2)c2cc(Cl)ccc21,-6.25%
18,O=c1[nH]nc(SCCS(=O)(=O)c2ccc(F)cc2)n1-c1ccccc1C(F)(F)F,-96.7% (active)
19,COc1cccc(Nc2nc(N)c([N+](=O)[O-])c(NCc3ccco3)n2)c1,-69.4% (active)

row,SMILES,activity change
1,Cc1cc(NC(=O)CSc2ncc(C(F)(F)F)cc2Cl)no1,-7.22%
2,C[C@H](NC(=O)CC[C@H]1O[C@@H](n2ccc(=O)[nH]c2=O)[C@H](O)[C@@H]1O)c1cccc2ccccc12,0%
3,CCN(CC)CCCNC(=O)c1c(O)c2cc(F)cc3c2n(c1=O)C(C)CC3 (configuration not stated),67.3%
4,CC(C)(C)NC(=O)C(CCc1ccccc1)n1c(=O)c(-c2ccccc2)nc2ccccc21 (configuration not stated),0%
5,C=CCOc1ccccc1CNn1c(C)n[nH]c1=S,0.633%
6,COc1ccc(Cl)cc1C(=O)NNC(=O)c1nc2nc(C)cc(C)n2n1,27%
7,CCc1ccc(-c2nn(-c3ccccc3C)cc2C(=O)N2CCN(C3CCS(=O)(=O)C3)CC2)cc1 (configuration not stated),16.7%
8,NC(=O)C1(Nc2ccccc2Cl)CCCC1,-1.93%
9,CC(=O)NC(Cc1c[nH]c2ccccc12)C(=O)NCCc1ccccc1 (configuration not stated),-9.89%
10,CC1CCN(C(=S)c2cccc(O)c2)CC1,10.7%
11,O=c1[nH]c(CCl)nc2cc(-c3ccc(Cl)cc3)sc12,-93.8% (active)
12,CCOC(=O)c1cccc(NC(=O)CN2C(=O)C3CC=CCC3C2=O)c1 (configuration not stated),14.4%
13,Cc1cc(C)cc(NS(=O)(=O)c2ccc(Oc3ncc(C(F)(F)F)cc3Cl)cc2)c1,-75.1% (active)
14,O=C1CCC(=O)N1CCC(=O)N(C(=O)NC1CCCCC1)C1CCCCC1,-5.97%
15,CCN(CC)c1ccc(NC(=O)CN2CCN(c3ccccn3)CC2)cc1,2.92%
16,Cc1cc(-n2nc(C)cc2C)n2nc(C)c(-c3ccccc3)c2n1,-4.92%
17,COc1ccccc1OCCNC(=O)C(CCSC)NC(=O)COc1ccccc1 (configuration not stated),-18.9%
18,COC(=O)[C@@]1(Cc2ccc(F)cc2)[C@H]2c3cc(C(=O)N4CCCC4)n(C[C@H](O)CO)c3C[C@H]2CN1C(=O)c1ccccc1,-0.432%
19,CCN(CC)CCn1c2ccc(Cl)cc2c2nc(C)sc21,-29.9%

row,SMILES,activity change
1,COc1ccc(C(O)c2nc(-c3ccc(OC)nc3)cs2)cc1 (configuration not stated),36.7%
2,c1ccc(C(=NNc2nc3ccccc3s2)c2ccccn2)cc1,-21.7%
3,O=C(CCNC(=O)c1ccc(Cl)cc1)NC1CCCc2ccccc21 (configuration not stated),1.14%
4,COc1ccc(CCNC(=O)COC(=O)c2cnc(Cl)c(Cl)c2)cc1,-11.2%
5,CCc1nnc(NC(=O)CCC(=O)N2CCN(c3cc(C)ccc3C)CC2)s1,36.3%
6,C[C@@H]1CC2=C(C(=O)OC(C)(C)O2)[C@@H](C2CC2)O1,32.1%
7,O=C(CCN1CCCCC1)N=Nc1c(O)[nH]c2ccccc12,-74.6% (active)
8,CCCc1cc(=O)n2[nH]c(SCc3ccccc3)nc2n1,12.3%
9,O=[N+]([O-])c1ccc(C=NN=Cc2ccc([N+](=O)[O-])cc2)cc1,-8.06%
10,Cc1ccc(S(=O)(=O)N2C[C@H]3C(=O)C[C@@H](c4cccc5ccccc45)N(S(=O)(=O)c4ccc(C)cc4)[C@H]3C[C@H]2c2ccc(Cl)cc2)cc1,0.625%
11,CCN1CCCC1Cn1cnc2c([nH]c3cc(OC)ccc32)c1=O (configuration not stated),-21.8%
12,CC1(C(=O)Nc2ccccc2Br)CCN1C(=O)CC1CC1 (configuration not stated),13.2%
13,CC1(C(=O)Nc2ccc3c(c2)OCCO3)CN(S(C)(=O)=O)CC(=O)N1Cc1cccc(F)c1 (configuration not stated),-9.42%
14,O=C(CN1CCN(c2ncc(C(F)(F)F)cc2Cl)CC1)Nc1ccc2c(c1)OCO2,-50.6% (active)
15,Cc1ccc(-n2cnc3ncnc(-c4ccccc4)c32)cc1,-9.14%
16,Cn1c(=O)c2c(nc(SCCNS(=O)(=O)c3ccccc3)n2C)n(C)c1=O,29.8%
17,COCCCNc1ccn2nc(-c3ccc(CC(C)C)cc3)cc2n1,47%
18,CC1(C)O[C@@H]2CC3C4C[C@H](F)C5=CC(=O)C=CC5(C)C4C(O)CC3(C)[C@]2(C(=O)CO)O1 (some centres not stated),-54.9% (active)
19,Cc1cccc(OCC(O)CN2CCN(CCN3C(=O)c4cccc5cccc(c45)C3=O)CC2)c1C (configuration not stated),-52.3% (active)
